Only a selection was taken, and hits are over-represented in it overall.
Cruzain noTriton – inhibitors of Trypanosoma cruzi cruzain without detergent; P25779; purified cruzain, Z-FR-AMC fluorescence, no detergent; Potency, µM, inactives show max response, negative = inhibition, most hits filed as inhibitors; actives 2.3% (n = 200,000); AID 1476;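 note: potency is the fitted concentration of half-maximal effect; plate controls were enzyme without inhibitor for no effect and buffer without enzyme for full effect; nearly all actives have a fitted effect of over 40% in size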
Target sequence (P25779 123-467 limits assumed): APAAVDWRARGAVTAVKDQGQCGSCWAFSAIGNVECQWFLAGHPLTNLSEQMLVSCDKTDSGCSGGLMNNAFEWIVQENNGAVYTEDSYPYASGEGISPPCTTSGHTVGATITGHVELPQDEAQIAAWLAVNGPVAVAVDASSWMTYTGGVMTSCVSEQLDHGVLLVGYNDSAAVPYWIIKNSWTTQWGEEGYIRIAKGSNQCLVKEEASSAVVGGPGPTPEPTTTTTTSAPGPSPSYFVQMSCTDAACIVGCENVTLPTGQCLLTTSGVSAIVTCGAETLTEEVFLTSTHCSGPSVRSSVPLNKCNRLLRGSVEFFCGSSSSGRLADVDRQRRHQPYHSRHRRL
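Detergent-free condition (0.00005% Triton X-100) in acetate buffer pH 5.5 with DTT. 1.5 nM enzyme and compound were pre-mixed 15 min, then 2 uM Z-FR-AMC substrate added; reaction progress from fluorescence change between first and third reads (60 s).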
Cruzain inh Det – inhibitors of Trypanosoma cruzi cruzain with detergent; Potency, µM, for inactives: max response, negative = inhibition, most hits filed as inhibitors; purified cruzain, Z-FR-AMC fluorescence, 0.01% Triton; actives 0.43% (n = 200,000);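 note: potency is the fitted concentration of half-maximal effect; plate controls were neutral wells for no effect and buffer without enzyme for full effect; nearly all actives have a fitted effect of over 40% in size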
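Enzyme 1.5 nM, Z-FR-AMC 2 uM, NaOAc 100 mM pH 5.5, DTT 5 mM, Triton X-100 0.01%; 15 min RT compound preincubation; kinetic ex360/em450, 60 s delta.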
NS1 inh – inhibitors of influenza NS1 protein function; Potency, µM (series often up to 46.1 µM), for the others: top-dose activity, positive = more growth; actives 0.4% (n = 270,000); AID 2326; calls by dose curve; note: potency is the fitted concentration of half-maximal effect; actives are rising curves; nearly all actives have a fitted effect of over 50% in size
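Compounds were scored for reversing the slow growth caused by influenza A NS1 in S. cerevisiae, measured by optical density at 600 nm. Assay medium contained 2% galactose at pH 6.0; NS1-free yeast of the same strain were the positive control.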
NS1 inh valid – validation of influenza NS1 protein function inhibitors. shares compounds with NS1 inh. influenza NS1 function cell assay, 15-point titration. activity change, negative = inhibition, % at 32.9 µM. 1,400 tested, under 10 active. AID 492980; calls by dose curve; note: 0% is about no effect
Active calls of the source: *; ? = inconclusive; / = no result given; ! = a repeat was not active. Unless noted, calls come from the whole dose curve; as a rule, active = well fitted curve in the direction sought with a large enough effect; inconclusive = small, poorly fitted or top-dose-only effect, or another doubt; inactive = no such curve, though single readings can be large; an effect the other way counts as inactive or inconclusive.

SMILES	Cruzain noTriton	Cruzain inh Det	NS1 inh	NS1 inh valid
CC(=O)c1ccc(NC(=O)COC(=O)c2c3c(nc4ccccc24)/C(=C\c2cccs2)CCC3)cc1	7.9µM*	5%	?	-5
c1csc(CNc2ccnc(-c3ccc4c(c3)OCO4)n2)c1	2%	-16%	/	/
CCCOc1ccccc1/C=N/Nc1ccnc(=O)[nH]1	/	/	3%	/
NC(=S)N/N=C/c1cccc(/C=N/NC(N)=S)c1	/	/	0%	/
CCOc1ccc(C2CC(=O)c3c([nH]c(C(=O)OCC4CCCCC4)c3C)C2)cc1 (stereo unspecified)	-12%	0%	/	/
CCc1ccc(NC(=O)C(C)OC(=O)c2cccc(S(=O)(=O)N3CCc4ccccc4C3)c2)cc1 (stereo unspecified)	16µM*	-2%	14µM*	-19
COc1ccc(N2CCN(C(=O)c3ccc(N(C)S(=O)(=O)c4ccc(C)cc4)cc3)CC2)cc1	/	/	11%	/
COc1ccc(CCNC(=O)Cc2c(C)c3cc4c(C(C)(C)C)coc4c(C)c3oc2=O)cc1OC	3%	-1%	/	/
CCCc1nc2ccccc2c(=O)n1-c1c(C)n(C)n(-c2ccccc2)c1=O	1%	7%	4.5µM*	-2
Cc1cc(C)cc(NC(=O)CN(c2cccc(C)c2C)S(=O)(=O)c2ccccc2)c1	?	-7%	/	/
O=C(c1ccc2oc(CCCc3ccccc3)nc2c1)N1CCCCC1CO (stereo unspecified)	/	/	-9%	/
NNC(=O)CNC(c1ccccc1)c1cc(Br)ccc1NC(=O)CCN1CCOCC1 (stereo unspecified)	2%	5%	10µM*	?
CCCC(C)NC(=O)c1ccc2[nH]c3c(c2c1)CC(C)CC3 (stereo unspecified)	0%	-8%	11µM*	1
Cc1ccc(-n2ncc3c(=O)n(CC(=O)N4CCCc5ccccc54)cnc32)cc1C	-9%	-6%	-36%	/
COC(=O)c1ccccc1NC(=O)c1cc(=O)c2ccc(C)c(C)c2o1	-3%	-2%	/	/
CCn1nc(/C=C/c2ccccc2)nc2c(=O)n(C)c(=O)nc1-2	/	/	-2%	/
CCOc1ccc(OCC)c(-n2cnnn2)c1	-4%	-1%	/	/
COc1ccccc1/C=C(\NC(=O)c1ccc(OC)c(OC)c1)C(=O)Nc1ccc([N+](=O)[O-])cc1	6%	-3%	13µM*	13
CC(=O)Nc1ccc(-c2csc(NC(=O)C3CCN(S(=O)(=O)c4cccs4)CC3)n2)cc1	?	-4%	13µM*	16
COc1ccc(/C=N/Nc2nc(-c3cccc(S(=O)(=O)N4CCCC4)c3)cs2)cc1OC	-29%	-16%	13µM*	19
Cc1ccc(S(=O)(=O)Nc2cccc3ncccc23)s1	9%	0%	-180%	/
COc1ccc(N=C2SC(CC(=O)Nc3ccccc3OC)C(=O)N2Cc2ccco2)cc1 (stereo unspecified)	-29%	-7%	10µM*	-14
COc1ccc2c(c1)CCC/C2=N\Nc1nc(C(=O)NN)cs1	/	/	8.9µM*	1
COc1cccc(C(=O)Nc2ccc(-n3nncc3-c3ccccc3)cc2)c1	-5%	2%	/	/
O=C(NCc1ccccn1)c1ccccc1-c1ccccc1	/	/	5%	/
SMILES	Cruzain noTriton	Cruzain inh Det	NS1 inh	NS1 inh valid
O=C(NCCCN1CCCCC1)c1ccc2c(c1)ncn2C1CCCC1	/	/	7%	/
COc1ccc(/C(O)=C2/C(=O)C(=O)N(CCCN3CCOCC3)C2c2ccc(C(C)C)cc2)cc1 (stereo unspecified)	/	/	1%	/
Cc1ccc(-c2ccc(S(=O)(=O)N3CCN(C)CC3)cc2)cc1	-26%	1%	11µM*	-34
O=C(NCCCN1CCOCC1)c1ccc2c(c1)N(Cc1ccc(F)cc1)CCS2	/	/	-2%	/
N#CCc1ccc(NC(=O)Nc2cccc3ccccc23)cc1	/	/	2%	/
Cc1csc(NC(=O)Cc2ccccc2[N+](=O)[O-])n1	-16%	-4%	2%	/
CCN(Cc1ccccc1)S(=O)(=O)c1c(C(=O)N2CCCC2)c(C)n(C)c1C	/	/	4%	/
COc1ccccc1-n1c(SCC(=O)N2CCOCC2)nc(O)c(Cc2ccccc2)c1=O	-10%	1%	?	13
NC(=S)N/N=C1\CC(c2ccc3c(c2)OCCCO3)Oc2ccc(F)cc21 (stereo unspecified)	/	/	2µM*	1
CN(C)c1ccc(CN(C(=O)COc2ccc(Br)cc2)C2CCS(=O)(=O)C2)cc1 (stereo unspecified)	?	-1%	5%	/
Cc1ccc(NC(=S)C2=C(O)c3sccc3N(C)S2(=O)=O)cc1	-2%	-10%	-3%	/
COc1ccc(C)cc1NC(=O)C(NCC(O)c1ccccc1)c1ccccc1 (stereo unspecified)	/	/	2%	/
CN1CC[C@@]2(C)c3cc(O)ccc3N(C)C12 (stereo partly specified)	-3%	-8%	13µM*	1
COc1ccc2nc(SCC(=O)Nc3ccccc3)[nH]c2c1	-18%	-30%	?	-16
COc1cc2c(C)nc(C)c(C#N)c2cc1OC	?	-7%	8%	/
Cc1ccccc1C(=O)N1CCc2cc(-c3nc(NC(=O)Cc4ccc5c(c4)OCO5)sc3C)ccc21	3.2µM*	-14%	?	1
Cc1cc(N2C(=O)C(O)=C(C(=O)c3ccc(C)o3)C2c2cccs2)no1 (stereo unspecified)	-8%	3%	11µM*	-26
Cc1ccc(-n2c(=O)c3c(c4cc(C)ccc4n3C)n(CC(=O)c3ccc(Cl)cc3)c2=O)cc1	?	-1%	/	/
COCCn1c(=O)[nH]c(=O)c2c1nc(-c1ccc(-c3ccc(Cl)cc3[N+](=O)[O-])o1)n2Cc1ccccc1	-12%	-11%	21%	/
CCOC(=O)CNC(c1ccccc1)c1cc(Br)ccc1NC(=O)c1cccc(Cl)c1 (stereo unspecified)	-22%	-5%	/	/
COc1ccc(OC)c(S(=O)(=O)N2CCN(CC(O)COc3ccc(C#N)cc3)CC2)c1 (stereo unspecified)	/	/	-10%	/
Clc1ccccc1OCCCCN1CCCCC1	/	/	-15%	/
COc1ccc(NC(=O)Cn2c(=O)n(Cc3ccco3)c(=O)c3sc4ccccc4c32)c(OC)c1	3%	-3%	/	/
CCCOc1ccc(C(=O)Nc2cc(-c3nn4c(C)nnc4s3)ccc2C)cc1	-26%	2%	4.5µM*	5
CCCc1cc(=O)n2c(nc3ccccc32)[nH]1	-11%	-3%	-31%	/
SMILES	Cruzain noTriton	Cruzain inh Det	NS1 inh	NS1 inh valid
Cc1cc(C)c(NC(=O)CN(C)S(=O)(=O)c2ccc3c(c2)c(=O)n(C)c(=O)n3C)c(C)c1	-10%	4%	/	/
COc1cccc(NC(=O)Cn2c(=O)n(CCC(=O)NCCc3ccc(Cl)cc3)c(=O)c3ccccc32)c1	-9%	-3%	/	/
O=c1cc(O)c2sc(Nc3ccc(F)cc3)nc2[nH]1	?	-9%	13µM*	1
COc1cccc(NS(=O)(=O)c2cc3[nH]c(=O)c(=O)[nH]c3cc2C)c1	/	/	-4%	/
O=C(COc1cc(O)c2c(=O)cc(-c3ccccc3)oc2c1)c1ccccc1	?	-2%	16%	/
CC(=O)N1CCCc2cc(S(=O)(=O)N3CCCC(C(=O)N4CCN(c5ccccc5)CC4)C3)ccc21 (stereo unspecified)	?	-2%	?	/
CC1(C)CC2CC(C)(CN2S(=O)(=O)c2ccc(C(=O)Nc3cccc(S(=O)(=O)N4CCOCC4)c3)cc2)C1 (stereo unspecified)	5%	-5%	13µM*	14
Cc1oc2c(c1C(=O)NCc1ccccc1F)C1=NCCN1C=N2	-13%	-3%	/	/

Compound activity from PubChem.
